Test results taken from PubChem BioAssay AID686979 (National Center for Advancing Translational Sciences (NCATS), 2013).
Hit rate of the full screen: of about 420,000 compounds, about 50,000 (12%) were called active. Inconclusive results (about 26%) are left out. Calls follow the shape of the dose curve; as a rule, active = well fitted inhibition curve with a large enough effect; inconclusive = small, poorly fitted or top-dose-only effect; inactive = flat fitted curve, though single readings scatter. Shown is part of a subset that was picked to be rich in actives. A call without a number means that no potency is given here.

assay: qHTS for Inhibitors of human tyrosyl-DNA phosphodiesterase 1 (TDP1): qHTS in cells in presence of CPT; details: chicken DT40 Tdp1-/-;hTDP1 cells + 20 nM CPT, ATP luminescence, 48 h; series mostly up to 46.2 µM; also: nearly all actives have a fitted effect of over 55% in size
Summary of the method: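 Chicken DT40 Tdp1-/- cells stably complemented with human TDP1 were seeded at 400 cells/well in medium containing 20 nM camptothecin, exposed to pin-transferred compounds, and grown at 37 °C for at least 48 hr. Viability was read as ATP luminescence.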
Potency is read from the fitted curve at half-maximal effect.

Compound | Potency
CC(C)(C)C1CCC(C(=O)NCC(c2cccs2)N2CCOCC2)CC1 (stereo not given) | 16.4 µM (active)
S=C(Nc1cccc(Cl)c1)Nc1ccc2c(c1)OCCO2 | inactive
CCC(=O)Nc1ccc2nn(-c3ccc(F)cc3)nc2c1 | inactive
COC(=O)CCCC1=CC2=CC(=O)C(C)(OC(=O)c3cccs3)C(=O)C2=CN1c1cccc(C#N)c1 (stereo not given) | inactive
COCCCNC(=O)C1CCN(c2ccc(N3CCOCC3)nn2)CC1 | inactive
COc1ccc(S(=O)(=O)N2CCOCC2)cc1NC(=O)Cc1coc2cc(C)ccc12 | inactive
O=C(Nc1ccc2nc(SCC(=O)N3CCCc4ccccc43)sc2c1)c1ccc(Cl)cc1 | 5.17 µM (active)
CSc1ncnc2c1ncn2CCCNCC1CCCCC1 | inactive
CC(=O)N1c2ccc(S(=O)(=O)N3CCC(C(=O)NC4CCCCC4C)CC3)cc2CC1C (stereo not given) | inactive
Cc1c(Cl)cccc1NC(=O)CCC(=O)N/N=C/c1ccco1 | inactive
O=C(COC(=O)c1ccncc1)c1ccccc1 | inactive
COC(=O)c1ccc(CSc2nncn2C)cc1 | inactive
Cc1ccc(-c2c[n+](CC(=O)Nc3ccccc3)c3n2CCC3)cc1 | 11.6 µM (active)
Clc1cccc(Cl)c1Cn1nnc(-c2cccs2)n1 | inactive
CCOCCc1nn2c(=O)cc(CSCC(=O)Nc3cccc(C)c3C)nc2s1 | inactive
CCOC(=O)Cc1csc(NC(=O)CSc2nc(C)cc(=O)[nH]2)n1 | 23.1 µM (active)
Cc1ccnc2nc(C(=O)OCC(=O)N(CC(C)C)CC(C)C)nn12 | inactive
N#CC1(NC(=O)COC(=O)Cc2n[nH]c(=O)c3ccccc23)CCCCC1 | inactive
COc1ccc([C@H]2CC(=O)C=C(c3ccc(C)cc3)C2)cc1 | inactive
COc1cccc(CNC(=O)CCC(=O)N2CC3CCCN3c3ccccc32)c1 (stereo not given) | 14.6 µM (active)
COc1ccc(CCNc2cc(N3CCN(C(=O)c4ccccc4OC)CC3)ccc2[N+](=O)[O-])cc1OC | 5.8 µM (active)
COc1ccccc1CNC(=O)c1ccc(CS(=O)(=O)c2ccccc2)o1 | inactive
Cc1ccccc1OCCSc1nc2ccc(NC(=O)c3ccco3)cc2s1 | 20.6 µM (active)
OCCN1CCN(c2ncnc3c2ncn3[C@H]2CN(Cc3ccco3)C[C@@H](CO)O2)CC1 | inactive
CN(C)c1nc(-c2cccnc2)nc(-c2ccc(Cl)cc2)c1C#N | inactive

Compound | Potency
Cc1c(C(=O)NC2CCCCC2)oc2ccccc12 | inactive
CNC(=O)c1ccc(CN(C)C(=O)c2cc(C3CC3)nc3c2cnn3C(C)C)cc1 | inactive
CCCc1c2oc(C(=O)O)cc(=O)c2cc2c(=O)cc(C(=O)O)n(CC)c12 | inactive
CCN(CC(=O)NC(C)C)C(=O)c1cc(S(=O)(=O)N2CCCCC2)ccc1N1CCCCC1 | inactive
O=C(Nc1ccc(F)c([N+](=O)[O-])c1)C1CCCO1 (stereo not given) | inactive
Cc1ccccc1NC(=O)Cc1nnc(SCC(=O)N2CCN(c3ccccc3)CC2)n1C | inactive
Cc1c(Cc2ccccc2)c(=O)oc2cc(OCC(N)=O)ccc12 | inactive
Nc1ccc(S(=O)(=O)NC(=O)c2ccccc2)cc1 | inactive
Cc1ccc(Cc2c(-c3ccccc3)nc3ccc(Cl)cn23)cc1 | inactive
O=C(COc1ccccc1)N1CCN=C1SCc1cccc(F)c1 | inactive
CC(C)[C@@H](NC(=O)OC(C)(C)C)C(=O)NCC1CCC(C(=O)N[C@@H](Cc2ccccc2)C(=O)O)CC1 (stereo not given in full) | inactive
CCN(CC)c1ccc2c(Nc3ccccc3)c(C=O)c(=O)oc2c1 | inactive
O=C(COc1ccc2oc3c(c2c1)CCCC3)Nc1ccccn1 | inactive
COc1ccc(C(=O)Nc2ccc(N3CCC(C)CC3)cc2)cc1Br | inactive
CC(=O)c1cc(C#N)c(SCC(=O)C(C)(C)C)nc1C | 2.82 µM (active)
COc1ccc(/C=C(/NC(=O)c2ccco2)C(=O)Nc2ccc(C(C)=O)cc2)cc1 | inactive
COc1cc(C(C(=O)NC2CCCC2)N(Cc2ccccc2)C(=O)c2snc(C(N)=O)c2N)ccc1O (stereo not given) | inactive
O=C1CC(c2cccc(Cl)c2)CC(O)=C1C=Nc1ccccc1 (stereo not given) | inactive
COc1ccc(/C(C)=N/NC(=O)c2ccc3nc[nH]c3c2)cc1 | inactive
CCCCN(CC)C(=O)c1ccccc1Oc1ccccc1 | 20.6 µM (active)
COc1ccc(/C=C(\C#N)C(=O)OCC(=O)N(C)C2CCS(=O)(=O)C2)cc1 (stereo not given) | inactive
Cc1nn(-c2ccccc2)c2c1C(c1cccc([N+](=O)[O-])c1)N(c1ccccc1)C(=O)N2 (stereo not given) | inactive
CCc1cccc(-n2nnc(-c3nsc(NC(=O)c4ccc(C)cc4)n3)c2C)c1 | 9.2 µM (active)
O=C(c1ccc(F)cc1)C1CCN(Cc2cn[nH]c2-c2ccccc2)CC1 | inactive
Cc1ccc(S(=O)(=O)N2C[C@]3(O)C[C@@H]4C(=O)N(c5ccccc5)C(=O)[C@@H]4C[C@]3(OC(=O)NC3CC3)C2)cc1 | inactive
